{"source": "PubChem BioAssay AID1645882", "about": "(National Center for Advancing Translational Sciences (NCATS), 2021)", "note": "“And” between values parts separate entries of the source, which are not always exact repeats. Equal entries are not always repeated. The campaign covered roughly 16,000 compounds. About 120 (0.75%) were called active. About 4% were inconclusive and are not listed. Calls come from the whole dose curve; as a rule, active = well fitted inhibition curve with a large enough effect; inconclusive = small, poorly fitted or top-dose-only effect; inactive = no such curve, though single readings can be large or run the other way. The list comes from a sample in which actives are over-represented; it also holds similar structures and randomly drawn compounds. Entries that show only a call come without a potency. A structure can be active in one record and inactive in another. Potency is the fitted concentration of half-maximal effect.", "data": [{"target": "Rap guanine nucleotide exchange factor 3 (Homo sapiens) (UniProt O95398)", "sequence (O95398 whole entry, looked up)": "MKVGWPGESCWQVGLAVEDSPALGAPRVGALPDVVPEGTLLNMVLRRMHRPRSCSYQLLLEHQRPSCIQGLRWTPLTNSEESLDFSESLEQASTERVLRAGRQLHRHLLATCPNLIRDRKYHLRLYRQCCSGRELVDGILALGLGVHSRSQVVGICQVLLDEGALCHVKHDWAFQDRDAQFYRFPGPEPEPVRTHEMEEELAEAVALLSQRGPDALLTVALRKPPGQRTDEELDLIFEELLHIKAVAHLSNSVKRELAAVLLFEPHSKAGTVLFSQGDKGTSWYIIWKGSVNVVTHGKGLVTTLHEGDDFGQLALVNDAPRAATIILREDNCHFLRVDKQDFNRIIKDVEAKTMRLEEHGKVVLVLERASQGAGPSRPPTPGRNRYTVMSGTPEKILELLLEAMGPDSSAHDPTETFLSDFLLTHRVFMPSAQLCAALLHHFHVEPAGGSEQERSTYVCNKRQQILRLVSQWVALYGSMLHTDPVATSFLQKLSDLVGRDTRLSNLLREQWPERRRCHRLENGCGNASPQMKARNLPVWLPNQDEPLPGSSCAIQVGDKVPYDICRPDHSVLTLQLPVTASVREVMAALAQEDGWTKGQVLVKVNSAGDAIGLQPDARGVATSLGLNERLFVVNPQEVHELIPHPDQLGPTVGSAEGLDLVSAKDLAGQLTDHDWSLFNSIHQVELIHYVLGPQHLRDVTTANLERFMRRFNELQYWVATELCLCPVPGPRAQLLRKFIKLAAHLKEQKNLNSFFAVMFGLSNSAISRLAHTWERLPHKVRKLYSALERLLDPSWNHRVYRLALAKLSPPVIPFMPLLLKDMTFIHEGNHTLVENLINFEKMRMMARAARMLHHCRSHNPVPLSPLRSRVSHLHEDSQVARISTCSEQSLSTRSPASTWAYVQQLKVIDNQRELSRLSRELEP", "experiment": "Validation qHTS for antagonist of cAMP-regulated guanine nucleotide exchange factor 3 (EPAC1); note: nearly all actives have a fitted effect of over 75% in size", "conditions": "EPAC1 Rap1B-BODIPY-GDP exchange, fluorescence; series mostly up to 150 µM", "how_it_was_run": "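Nucleotide exchange followed as fluorescence loss when BODIPY-GDP leaves Rap1B (480 nm excitation, 540 nm emission), read at 5 min intervals over 30 min. Reaction: 100 nM EPAC1, 250 nM RAP1B-BODIPY-GDP, 50 uM GDP; ATA and DMSO define normalization.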", "values": [{"smiles": "O=C1C=CC2=C3c4cc(O)c(O)cc4CC3(O)COC2=C1O", "note": "(stereo not drawn)", "Potency": "56.2 µM (active) and 25.1 µM (active)"}, {"smiles": "CN(C)C(=O)c1ccc(-c2ccc3ncnc(NC4CC4)c3c2)cc1", "Potency": "inactive"}, {"smiles": "CCCCCCCCCCCCCCCC[n+]1ccc(C)c2ccccc21", "Potency": "63.1 µM (active)"}, {"smiles": "CC1O[C@@H](O[C@H]2C(Oc3cc(O)c4c(=O)cc(-c5ccc(O)cc5)oc4c3)OC(CO)C(O)C2O)C(O)C(O)C1O", "note": "(stereo partly drawn)", "Potency": "inactive"}, {"smiles": "NC1=NC2C(N=C(Br)N2[C@@H]2O[C@H]3COP(=O)(O)O[C@@H]3[C@@H]2O)C(=O)N1", "note": "(stereo partly drawn)", "Potency": "inactive"}, {"smiles": "Cc1ccc(-c2ccnc(-n3ncc(C(=O)NCCN4CCOCC4)c3C3CC3)n2)o1", "Potency": "inactive"}, {"smiles": "FC(F)(F)c1ccccc1-c1cncnc1NCCc1cnc[nH]1", "Potency": "inactive"}, {"smiles": "O=C(Cn1cccn1)N1CCOc2c(cc(-c3ncc(C(F)(F)F)cc3Cl)cc2OCC2CCCO2)C1", "note": "(stereo not drawn)", "Potency": "inactive"}, {"smiles": "NCCC(=O)N[C@H](Cc1cnc[nH]1)C(=O)O", "Potency": "inactive"}, {"smiles": "O=C(Nc1cccc(F)c1)N1CC[C@@]2(CCCN(C(=O)c3ccco3)C2)C1", "Potency": "inactive"}, {"smiles": "O=C(Nc1ccc([N+](=O)[O-])cc1Cl)c1cc(Cl)ccc1O", "Potency": "inactive"}, {"smiles": "CN1[C@@H]2CCC[C@@H]1CC(NC(=O)c1nn(C)c3ccccc13)C2", "note": "(stereo partly drawn)", "Potency": "inactive"}, {"smiles": "COc1cccc(CN2Cc3cccc4c3[C@H](C=CC4)CC2=O)c1", "Potency": "inactive"}, {"smiles": "O=C(c1cccc(F)c1)N1CCC2(CCCN(c3ccncc3)C2)CC1", "Potency": "inactive"}, {"smiles": "Cn1cccc1C(=O)N1CCC[C@@]2(CCN(c3ncccn3)C2)C1", "Potency": "inactive"}, {"smiles": "c1ccc2c(N3CCCCCC3)nc(CN3CCCCC3c3nccs3)nc2c1", "note": "(stereo not drawn)", "Potency": "inactive"}, {"smiles": "O=C(O)c1cc(O)c2c(c1)[C@H]([C@H]1c3cc(C(=O)O)cc(O)c3C(=O)c3c(O[C@@H]4O[C@H](CO)[C@@H](O)[C@H](O)[C@H]4O)cccc31)c1cccc(O[C@@H]3O[C@H](CO)[C@@H](O)[C@H](O)[C@H]3O)c1C2=O", "Potency": "100 µM (active)"}, {"smiles": "COc1cccc(Cn2c(=O)c(-c3cc(F)cc(F)c3)nc3cncnc32)c1", "Potency": "inactive"}, {"smiles": "CCOc1ccc(S(=O)(=O)O)c2cccnc12", "Potency": "inactive"}, {"smiles": "CC(C)=CCCC1(C)C=Cc2c(O)c3c(c(CC=C(C)C)c2O1)OC12C(=CCCC1C(C)(C)O[C@@]2(C/C=C(\\C)C(=O)O)C(=O)O)C3=O", "note": "(stereo partly drawn)", "Potency": "89.1 µM (active)"}, {"smiles": "CC(NNC(=O)c1ccccc1)c1ccccc1", "note": "(stereo not drawn)", "Potency": "inactive"}, {"smiles": "CCCCC(CC)COC(=O)CC(C(=O)OCC(CC)CCCC)S(=O)(=O)O", "note": "(stereo not drawn)", "Potency": "56.2 µM (active) and 25.1 µM (active)"}, {"smiles": "N[C@@H](Cc1ccc(O)c(O)c1)C(=O)O", "Potency": "inactive"}, {"smiles": "C(=C\\c1ccncc1)/c1ccccc1", "Potency": "inactive"}, {"smiles": "O=c1c(-c2ccc(O)cc2)coc2cc(O)cc(O)c12", "Potency": "inactive"}, {"smiles": "O=S(=O)(O)c1cc(I)c(O)c2ncccc12", "Potency": "inactive"}, {"smiles": "COc1ccc2c(c1OC)C(=O)O[C@H]2C1c2c(cc3c(c2OC)OCO3)CCN1C", "note": "(stereo partly drawn)", "Potency": "inactive"}, {"smiles": "N#C/C(=C\\c1ccc(O)c(O)c1)C(=O)c1ccc(O)c(O)c1", "Potency": "inactive"}, {"smiles": "COCC(=O)Nc1cc(C(=O)N2CCCC(C(N)=O)C2)cc2nc(-c3ccccc3)n(C)c12", "note": "(stereo not drawn)", "Potency": "inactive"}, {"smiles": "C[N+](C)(CCCCCC[N+](C)(C)CCCN1C(=O)c2ccccc2C1=O)CCCN1C(=O)c2ccccc2C1=O", "Potency": "inactive"}, {"smiles": "Oc1cc(O)c2c(c1)O[C@H](c1ccc(O)c(O)c1)[C@H](O)C2", "Potency": "79.4 µM (active)"}, {"smiles": "Cc1nc(NCc2cccc3c2OCO3)sc1-c1ccn(CC2CCCN(C)C2)n1", "note": "(stereo not drawn)", "Potency": "inactive"}, {"smiles": "Cc1cc(NC(=O)Nc2ccc(N(C)C)cc2)c2cc(F)cc(F)c2n1", "Potency": "inactive"}, {"smiles": "COc1cc(-c2ccc(N=Nc3ccc4c(S(=O)(=O)O)cc(S(=O)(=O)O)c(N)c4c3O)c(OC)c2)ccc1N=Nc1ccc2c(S(=O)(=O)O)cc(S(=O)(=O)O)c(N)c2c1O", "Potency": "31.6 µM (active)", "activity change, negative = inhibition": "12.3% [at 27.4 µM] (inactive)"}, {"smiles": "CC(C)C[C@@H](CO)N1CCN(CCc2ccccc2)CCC1=O", "Potency": "inactive"}, {"smiles": "COc1ccc(-c2nc3cc(C)ccc3cc2CN(C(=O)c2ccc(C)s2)C2CC2)cc1OC", "Potency": "inactive"}, {"smiles": "CC(=O)Oc1c(-c2ccccc2)oc2c(CC=C(C)C)c3c(c(OC(C)=O)c2c1=O)C=CC(C)(C)O3", "Potency": "inactive"}, {"smiles": "Nc1ncnc2c1nc(Br)n2[C@@H]1O[C@H]2COP(=O)(O)O[C@@H]2[C@@H]1O", "Potency": "2.82 µM (active)"}, {"smiles": "C[C@]12C[C@H](O)CC(CO)(CO)C1[C@H](O)C[C@@]13CC4[C@@H](CC12)[C@@]4(C)C3", "note": "(stereo partly drawn)", "Potency": "inactive"}, {"smiles": "CC1CN(CC(=O)NCCc2ccncc2)Cc2ccccc2O1", "note": "(stereo not drawn)", "Potency": "inactive"}, {"smiles": "OC(c1ccc2c(c1)CN(Cc1c[nH]c3ccccc13)CCO2)c1ccccn1", "note": "(stereo not drawn)", "Potency": "inactive"}, {"smiles": "Cc1nc(N=Nc2cc(S(=O)(=O)O)c3cc([N+](=O)[O-])cc(S(=O)(=O)O)c3c2)c(COP(=O)(O)O)c(C=O)c1O", "Potency": "inactive"}]}]}
